# In article PMC7862700, “An all-to-all approach to the identification of sequence-specific readers for epigenetic DNA modifications on cytosine”:
# Columns and labels:
# Test in all cases: DAPPL (digital affinity profiling via proximity ligation, sequencing); 10 mM Tris-HCl pH 7.5, 50 mM NaCl, 1 mM DTT, 4% glycerol, room temperature, 30 min; GST-TFs on glutathione beads, 16-mer random dsDNA library, 0.1% formaldehyde crosslink after washing; high values mean tight binding
# FLI1 = biological target: T1, FLI1 (Homo sapiens, UniProt Q01543 1-452); settings: protein: recombinant; tags: N-terminal GST; dsDNA, one strand shown
# T1 sequence: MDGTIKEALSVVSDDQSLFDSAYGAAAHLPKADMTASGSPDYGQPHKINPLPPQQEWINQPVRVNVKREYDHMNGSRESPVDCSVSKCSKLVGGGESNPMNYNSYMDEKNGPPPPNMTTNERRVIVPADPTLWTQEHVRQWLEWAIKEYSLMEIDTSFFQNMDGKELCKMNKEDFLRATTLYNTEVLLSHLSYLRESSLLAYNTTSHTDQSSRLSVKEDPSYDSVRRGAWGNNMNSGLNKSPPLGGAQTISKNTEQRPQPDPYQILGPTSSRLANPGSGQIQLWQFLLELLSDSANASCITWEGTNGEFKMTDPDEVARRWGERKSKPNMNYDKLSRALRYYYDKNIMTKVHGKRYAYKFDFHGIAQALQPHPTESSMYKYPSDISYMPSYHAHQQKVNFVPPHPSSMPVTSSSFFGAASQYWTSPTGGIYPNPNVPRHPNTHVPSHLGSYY
# How it was run: (§1)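 Human transcription factors carrying a GST fusion were produced in yeast, bound to glutathione beads, tagged with DNA barcodes and pooled together with a tag-only sample. Each pool was held with 200 nmole of a random double-stranded 16-mer DNA library in Tris/NaCl/DTT/glycerol buffer for 30 min at room temperature, then washed, crosslinked in 0.1% formaldehyde, proximity-ligated with BsaI/T4 ligase (1 h, 37 °C), PCR-amplified and sequenced on an Illumina NextSeq500. Binding signal is the read frequency of each hexamer for a given factor divided by its frequency in the tag-only sample.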
# ELK1 = biological target: T2, ELK1 (Homo sapiens, UniProt P19419 1-428); settings: protein: recombinant; tags: N-terminal GST; dsDNA, one strand shown
# T2 sequence: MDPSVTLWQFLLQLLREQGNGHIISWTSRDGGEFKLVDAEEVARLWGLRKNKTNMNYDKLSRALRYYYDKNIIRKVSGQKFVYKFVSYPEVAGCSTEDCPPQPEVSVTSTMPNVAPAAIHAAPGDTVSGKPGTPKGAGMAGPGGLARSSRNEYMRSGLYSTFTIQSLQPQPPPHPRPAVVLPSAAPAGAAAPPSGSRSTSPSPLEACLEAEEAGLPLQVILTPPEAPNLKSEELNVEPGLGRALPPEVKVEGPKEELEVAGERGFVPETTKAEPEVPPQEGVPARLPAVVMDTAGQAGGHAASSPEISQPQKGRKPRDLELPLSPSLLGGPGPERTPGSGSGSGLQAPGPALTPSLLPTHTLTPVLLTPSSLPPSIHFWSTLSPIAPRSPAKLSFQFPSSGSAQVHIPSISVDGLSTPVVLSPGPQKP
# How it was run: as §1
# GABPA = biological target: T3, GABPA (Homo sapiens, UniProt Q06546 1-454); settings: protein: recombinant; tags: N-terminal GST; dsDNA, one strand shown
# T3 sequence: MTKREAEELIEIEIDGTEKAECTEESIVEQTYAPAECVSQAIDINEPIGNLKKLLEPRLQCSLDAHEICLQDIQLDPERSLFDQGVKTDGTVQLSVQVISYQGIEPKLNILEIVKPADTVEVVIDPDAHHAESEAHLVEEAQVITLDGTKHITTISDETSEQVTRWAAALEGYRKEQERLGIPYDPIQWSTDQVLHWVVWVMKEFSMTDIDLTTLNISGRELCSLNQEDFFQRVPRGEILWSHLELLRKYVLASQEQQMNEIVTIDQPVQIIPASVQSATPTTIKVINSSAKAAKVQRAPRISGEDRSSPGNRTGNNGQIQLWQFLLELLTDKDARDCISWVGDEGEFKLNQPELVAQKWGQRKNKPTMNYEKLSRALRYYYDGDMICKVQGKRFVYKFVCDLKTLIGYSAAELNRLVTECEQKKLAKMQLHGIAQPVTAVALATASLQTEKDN
# How it was run: as §1
# ERG = biological target: T4, ERG (Homo sapiens, UniProt P11308 1-479); settings: protein: recombinant; tags: N-terminal GST; dsDNA, one strand shown
# T4 sequence: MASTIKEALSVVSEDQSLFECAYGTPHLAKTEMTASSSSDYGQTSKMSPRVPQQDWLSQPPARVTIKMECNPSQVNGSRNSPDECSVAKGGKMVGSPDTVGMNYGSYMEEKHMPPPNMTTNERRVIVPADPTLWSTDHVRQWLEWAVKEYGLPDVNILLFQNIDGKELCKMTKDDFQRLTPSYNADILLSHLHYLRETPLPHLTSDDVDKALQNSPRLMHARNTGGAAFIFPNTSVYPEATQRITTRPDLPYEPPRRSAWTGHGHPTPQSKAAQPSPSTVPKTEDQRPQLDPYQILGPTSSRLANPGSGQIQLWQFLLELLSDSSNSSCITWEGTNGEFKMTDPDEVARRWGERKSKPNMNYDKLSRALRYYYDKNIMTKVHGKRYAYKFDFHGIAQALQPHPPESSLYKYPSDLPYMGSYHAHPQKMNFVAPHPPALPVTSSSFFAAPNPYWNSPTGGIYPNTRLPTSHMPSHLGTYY
# How it was run: as §1
# ELF1 = ELF1 (Homo sapiens, UniProt P32519 1-619); settings: protein: recombinant; tags: N-terminal GST; dsDNA, one strand shown
# How it was run: as §1
# EHF = biological target: T5, EHF (Homo sapiens, UniProt Q9NZC4 1-300); settings: protein: recombinant; tags: N-terminal GST; dsDNA, one strand shown
# T5 sequence: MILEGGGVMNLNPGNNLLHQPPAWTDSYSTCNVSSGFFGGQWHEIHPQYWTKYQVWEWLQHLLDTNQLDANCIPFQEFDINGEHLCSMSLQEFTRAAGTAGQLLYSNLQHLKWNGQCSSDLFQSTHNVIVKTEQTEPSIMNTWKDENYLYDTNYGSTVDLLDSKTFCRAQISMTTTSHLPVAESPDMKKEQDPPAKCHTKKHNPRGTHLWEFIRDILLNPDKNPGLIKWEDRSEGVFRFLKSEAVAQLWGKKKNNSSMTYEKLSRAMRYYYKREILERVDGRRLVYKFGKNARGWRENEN
# How it was run: as §1
# SPI1 = SPI1 (Homo sapiens, UniProt P17947 1-270); settings: protein: recombinant; tags: N-terminal GST; dsDNA, one strand shown
# How it was run: as §1
# SPIB = SPIB (Homo sapiens, UniProt Q01892 1-262); settings: protein: recombinant; tags: N-terminal GST; dsDNA, one strand shown
# How it was run: as §1
# ELK3 = biological target: T6, ELK3 (Homo sapiens, UniProt P41970 1-407); settings: protein: recombinant; tags: N-terminal GST; dsDNA, one strand shown
# T6 sequence: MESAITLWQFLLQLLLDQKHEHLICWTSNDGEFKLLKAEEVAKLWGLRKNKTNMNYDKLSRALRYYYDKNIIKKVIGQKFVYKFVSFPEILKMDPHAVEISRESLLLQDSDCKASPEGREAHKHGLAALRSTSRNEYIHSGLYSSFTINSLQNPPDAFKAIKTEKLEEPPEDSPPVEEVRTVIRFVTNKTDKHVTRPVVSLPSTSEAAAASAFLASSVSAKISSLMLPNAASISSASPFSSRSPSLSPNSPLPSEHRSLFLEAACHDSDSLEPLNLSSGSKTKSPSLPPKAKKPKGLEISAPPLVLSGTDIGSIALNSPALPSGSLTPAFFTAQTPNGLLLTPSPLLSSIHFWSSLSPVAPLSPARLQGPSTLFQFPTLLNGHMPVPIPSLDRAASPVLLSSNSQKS
# How it was run: as §1
# FEV = biological target: T7, FEV (Homo sapiens, UniProt Q99581 1-238); settings: protein: recombinant; tags: N-terminal GST; dsDNA, one strand shown
# T7 sequence: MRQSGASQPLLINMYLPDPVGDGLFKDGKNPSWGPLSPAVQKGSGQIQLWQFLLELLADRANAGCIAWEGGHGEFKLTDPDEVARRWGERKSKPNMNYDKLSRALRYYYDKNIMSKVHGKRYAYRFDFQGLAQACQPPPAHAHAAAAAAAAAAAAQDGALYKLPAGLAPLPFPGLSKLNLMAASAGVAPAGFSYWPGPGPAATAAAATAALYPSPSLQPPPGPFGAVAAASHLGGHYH
# How it was run: as §1
# ETV5 = ETV5 (Homo sapiens, UniProt P41161 1-510); settings: protein: recombinant; tags: N-terminal GST; dsDNA, one strand shown
# How it was run: as §1
# HSF1 = HSF1 (Homo sapiens, UniProt Q00613 1-529); settings: protein: recombinant; tags: N-terminal GST; chain copies: 3; dsDNA, one strand shown
# How it was run: as §1
# SPIC = biological target: T8, SPIC (Homo sapiens, UniProt Q8N5J4 1-248); settings: protein: recombinant; tags: N-terminal GST; dsDNA, one strand shown
# T8 sequence: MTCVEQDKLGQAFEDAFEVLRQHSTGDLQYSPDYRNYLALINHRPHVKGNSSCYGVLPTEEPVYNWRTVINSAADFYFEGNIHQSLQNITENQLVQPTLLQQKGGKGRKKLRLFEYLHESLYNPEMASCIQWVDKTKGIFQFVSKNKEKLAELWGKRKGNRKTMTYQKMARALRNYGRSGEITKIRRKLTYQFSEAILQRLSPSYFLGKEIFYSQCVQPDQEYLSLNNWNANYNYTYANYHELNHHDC
# How it was run: as §1
# ELF4 = ELF4 (Homo sapiens, UniProt Q99607 1-663); settings: protein: recombinant; tags: N-terminal GST; dsDNA, one strand shown
# How it was run: as §1
# ELK4 = biological target: T9, ELK4 (Homo sapiens, UniProt P28324-2 1-405); settings: protein: recombinant; tags: N-terminal GST; dsDNA, one strand shown
# T9 sequence: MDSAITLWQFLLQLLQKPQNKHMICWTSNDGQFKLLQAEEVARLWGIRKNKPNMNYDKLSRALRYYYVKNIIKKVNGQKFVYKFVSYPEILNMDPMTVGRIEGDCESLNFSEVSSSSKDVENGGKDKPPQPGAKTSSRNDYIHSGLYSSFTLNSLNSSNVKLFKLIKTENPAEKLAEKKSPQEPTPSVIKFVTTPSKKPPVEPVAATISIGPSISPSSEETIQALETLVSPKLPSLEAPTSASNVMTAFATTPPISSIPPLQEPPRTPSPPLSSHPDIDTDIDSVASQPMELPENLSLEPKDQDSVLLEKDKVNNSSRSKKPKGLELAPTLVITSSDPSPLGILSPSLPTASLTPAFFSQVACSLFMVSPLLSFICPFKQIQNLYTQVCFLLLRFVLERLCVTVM
# How it was run: as §1
# ELF3 = biological target: T10, ELF3 (Homo sapiens, UniProt P78545 1-371); settings: protein: recombinant; tags: N-terminal GST; dsDNA, one strand shown
# T10 sequence: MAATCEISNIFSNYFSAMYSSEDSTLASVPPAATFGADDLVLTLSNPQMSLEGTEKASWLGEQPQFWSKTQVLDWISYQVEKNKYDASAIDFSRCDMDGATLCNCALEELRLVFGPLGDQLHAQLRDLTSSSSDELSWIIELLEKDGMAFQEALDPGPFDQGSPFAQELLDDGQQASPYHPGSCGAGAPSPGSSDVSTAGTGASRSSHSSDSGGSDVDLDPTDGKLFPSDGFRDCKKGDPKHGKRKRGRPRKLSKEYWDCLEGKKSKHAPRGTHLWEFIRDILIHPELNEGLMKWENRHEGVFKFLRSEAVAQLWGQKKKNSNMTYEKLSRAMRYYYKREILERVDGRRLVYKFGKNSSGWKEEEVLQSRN
# How it was run: as §1
# CRX = CRX (Homo sapiens, UniProt O43186 1-299); settings: protein: recombinant; tags: N-terminal GST; dsDNA, one strand shown
# How it was run: as §1
# ETV1 = ETV1 (Homo sapiens, UniProt P50549 1-477); settings: protein: recombinant; tags: N-terminal GST; dsDNA, one strand shown
# How it was run: as §1
# Sequence of SPIB (Q01892 whole entry): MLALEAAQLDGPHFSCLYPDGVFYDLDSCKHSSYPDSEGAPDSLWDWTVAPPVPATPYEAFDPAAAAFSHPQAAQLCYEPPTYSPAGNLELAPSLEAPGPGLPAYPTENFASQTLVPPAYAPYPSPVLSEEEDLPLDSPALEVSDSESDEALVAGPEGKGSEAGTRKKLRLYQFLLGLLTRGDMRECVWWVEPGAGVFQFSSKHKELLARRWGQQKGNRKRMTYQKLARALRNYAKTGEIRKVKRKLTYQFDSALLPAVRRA
# Sequence of CRX (O43186 whole entry): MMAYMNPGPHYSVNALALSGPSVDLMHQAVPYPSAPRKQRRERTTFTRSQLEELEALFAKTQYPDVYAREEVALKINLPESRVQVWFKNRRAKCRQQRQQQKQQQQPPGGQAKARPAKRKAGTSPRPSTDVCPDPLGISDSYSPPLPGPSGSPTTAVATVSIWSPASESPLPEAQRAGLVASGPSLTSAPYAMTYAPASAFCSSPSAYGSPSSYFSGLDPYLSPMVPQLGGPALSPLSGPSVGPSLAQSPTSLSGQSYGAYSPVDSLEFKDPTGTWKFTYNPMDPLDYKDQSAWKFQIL
# Sequence of ELF4 (Q99607 whole entry): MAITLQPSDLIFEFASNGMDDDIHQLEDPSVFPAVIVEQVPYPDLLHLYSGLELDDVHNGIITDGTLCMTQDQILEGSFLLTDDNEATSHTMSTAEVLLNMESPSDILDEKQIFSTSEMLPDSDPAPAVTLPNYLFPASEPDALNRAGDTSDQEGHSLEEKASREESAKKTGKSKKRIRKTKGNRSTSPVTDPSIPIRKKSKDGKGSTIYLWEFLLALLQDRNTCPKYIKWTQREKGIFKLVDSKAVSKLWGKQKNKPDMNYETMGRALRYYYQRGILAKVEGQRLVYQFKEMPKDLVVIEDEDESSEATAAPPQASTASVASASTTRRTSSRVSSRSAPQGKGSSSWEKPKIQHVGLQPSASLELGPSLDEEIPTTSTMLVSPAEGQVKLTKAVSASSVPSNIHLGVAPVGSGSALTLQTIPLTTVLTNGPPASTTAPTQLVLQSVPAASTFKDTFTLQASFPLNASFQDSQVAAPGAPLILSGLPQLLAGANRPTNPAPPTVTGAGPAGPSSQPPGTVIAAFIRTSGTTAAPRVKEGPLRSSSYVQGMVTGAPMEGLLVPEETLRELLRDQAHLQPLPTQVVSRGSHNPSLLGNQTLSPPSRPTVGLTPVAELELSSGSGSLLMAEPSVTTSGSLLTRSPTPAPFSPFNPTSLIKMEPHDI
# Sequence of ETV1 (P50549 whole entry): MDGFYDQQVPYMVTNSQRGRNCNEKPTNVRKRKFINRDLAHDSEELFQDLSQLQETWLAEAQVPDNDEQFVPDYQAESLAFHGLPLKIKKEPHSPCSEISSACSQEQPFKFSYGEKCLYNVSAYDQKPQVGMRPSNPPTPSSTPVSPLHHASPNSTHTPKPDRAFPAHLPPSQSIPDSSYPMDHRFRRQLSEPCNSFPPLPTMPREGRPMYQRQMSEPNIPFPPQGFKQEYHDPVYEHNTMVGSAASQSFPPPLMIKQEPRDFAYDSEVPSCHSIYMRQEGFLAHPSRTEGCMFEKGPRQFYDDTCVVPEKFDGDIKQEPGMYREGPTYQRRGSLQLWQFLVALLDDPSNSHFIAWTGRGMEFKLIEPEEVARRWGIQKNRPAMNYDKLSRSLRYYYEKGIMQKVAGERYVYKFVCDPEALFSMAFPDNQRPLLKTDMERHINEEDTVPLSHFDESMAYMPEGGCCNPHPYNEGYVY
# Sequence of HSF1 (Q00613 whole entry): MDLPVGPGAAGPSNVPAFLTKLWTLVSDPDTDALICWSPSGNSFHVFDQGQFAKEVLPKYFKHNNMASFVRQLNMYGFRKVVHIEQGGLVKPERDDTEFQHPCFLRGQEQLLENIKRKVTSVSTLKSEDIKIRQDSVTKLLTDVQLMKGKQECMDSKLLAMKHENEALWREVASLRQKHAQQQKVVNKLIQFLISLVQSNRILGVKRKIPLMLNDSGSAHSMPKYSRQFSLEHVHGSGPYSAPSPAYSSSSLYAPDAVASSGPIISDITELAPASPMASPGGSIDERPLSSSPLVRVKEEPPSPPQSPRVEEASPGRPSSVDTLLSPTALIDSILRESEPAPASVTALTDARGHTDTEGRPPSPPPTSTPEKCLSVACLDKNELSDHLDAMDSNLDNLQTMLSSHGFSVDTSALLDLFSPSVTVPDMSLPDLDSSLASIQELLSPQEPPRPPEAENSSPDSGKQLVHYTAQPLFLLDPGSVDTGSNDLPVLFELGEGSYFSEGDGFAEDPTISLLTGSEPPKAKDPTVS
# Sequence of ELF1 (P32519 whole entry): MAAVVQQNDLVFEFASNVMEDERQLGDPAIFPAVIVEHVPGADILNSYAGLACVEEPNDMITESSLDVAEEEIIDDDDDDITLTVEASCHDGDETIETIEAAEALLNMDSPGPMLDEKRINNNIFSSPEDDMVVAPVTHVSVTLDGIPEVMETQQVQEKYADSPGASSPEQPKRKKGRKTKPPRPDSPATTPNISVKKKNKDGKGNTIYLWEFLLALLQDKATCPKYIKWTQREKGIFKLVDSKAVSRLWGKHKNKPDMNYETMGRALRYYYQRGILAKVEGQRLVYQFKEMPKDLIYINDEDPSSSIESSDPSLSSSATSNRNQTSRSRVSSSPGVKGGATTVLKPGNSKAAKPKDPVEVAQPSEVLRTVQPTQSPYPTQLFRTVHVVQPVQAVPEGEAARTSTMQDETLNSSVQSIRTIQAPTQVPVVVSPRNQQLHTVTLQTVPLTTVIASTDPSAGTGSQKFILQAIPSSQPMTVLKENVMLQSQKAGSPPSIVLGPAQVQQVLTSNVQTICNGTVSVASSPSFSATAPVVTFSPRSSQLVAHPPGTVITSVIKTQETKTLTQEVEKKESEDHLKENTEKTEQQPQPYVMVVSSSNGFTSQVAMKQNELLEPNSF
# Sequence of ETV5 (P41161 whole entry): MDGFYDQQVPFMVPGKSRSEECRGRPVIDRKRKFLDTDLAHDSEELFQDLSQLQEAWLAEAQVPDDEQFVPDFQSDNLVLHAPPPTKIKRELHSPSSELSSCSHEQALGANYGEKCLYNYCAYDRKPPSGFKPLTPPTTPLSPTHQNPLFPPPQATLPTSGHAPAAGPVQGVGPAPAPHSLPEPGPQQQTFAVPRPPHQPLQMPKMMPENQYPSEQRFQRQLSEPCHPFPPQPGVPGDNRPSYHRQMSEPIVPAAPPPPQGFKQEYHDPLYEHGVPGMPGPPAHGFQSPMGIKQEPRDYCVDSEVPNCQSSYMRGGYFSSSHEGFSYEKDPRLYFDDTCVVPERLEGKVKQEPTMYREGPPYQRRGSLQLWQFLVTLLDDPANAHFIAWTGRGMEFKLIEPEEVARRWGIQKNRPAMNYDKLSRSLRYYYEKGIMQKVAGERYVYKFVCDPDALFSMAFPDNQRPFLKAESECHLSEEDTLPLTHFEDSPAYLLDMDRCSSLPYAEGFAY
sequence,measurement,setting,value
AAGCGC,binding signal,FLI1,"1.2 fold enrichment (6-mer frequency, TF over GST control)"
same,binding signal,ELK1,"1.11 fold enrichment (6-mer frequency, TF over GST control)"
same,binding signal,GABPA,"1.12 fold enrichment (6-mer frequency, TF over GST control)"
same,binding signal,ERG,"1.13 fold enrichment (6-mer frequency, TF over GST control)"
same,binding signal,ELF1,"1.15 fold enrichment (6-mer frequency, TF over GST control)"
same,binding signal,EHF,"1.19 fold enrichment (6-mer frequency, TF over GST control)"
same,binding signal,SPI1,"1.07 fold enrichment (6-mer frequency, TF over GST control)"
same,binding signal,SPIB,"1.23 fold enrichment (6-mer frequency, TF over GST control)"
same,binding signal,ELK3,"1.19 fold enrichment (6-mer frequency, TF over GST control)"
same,binding signal,FEV,"1.14 fold enrichment (6-mer frequency, TF over GST control)"
same,binding signal,ETV5,"1.09 fold enrichment (6-mer frequency, TF over GST control)"
same,binding signal,HSF1,"1.08 fold enrichment (6-mer frequency, TF over GST control)"
same,binding signal,SPIC,"1.14 fold enrichment (6-mer frequency, TF over GST control)"
same,binding signal,ELF4,"1.12 fold enrichment (6-mer frequency, TF over GST control)"
same,binding signal,ELK4,"1.2 fold enrichment (6-mer frequency, TF over GST control)"
same,binding signal,ELF3,"1.16 fold enrichment (6-mer frequency, TF over GST control)"
same,binding signal,CRX,"1.27 fold enrichment (6-mer frequency, TF over GST control)"
same,binding signal,ETV1,"1.09 fold enrichment (6-mer frequency, TF over GST control)"
